Data on 32 molecules can be found in the supplement of paper PMC6609913.

Counter-ions that a name gives are not always drawn. ± gives the standard deviation of the averaged measurements. Whole data set: some 1,300 compounds, median “normalised cell viability” near 1, cut for the lowest 2% near 0.14. The entries come from a sample that favours the lowest values as a whole.

The assay has as its system V-C8 (BRCA2-deficient hamster cells). Briefly: normalised cell viability (fraction of plate median); higher = more viable cells (less toxic). As to conditions: 5 µM. The essentials: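 Hamster V-C8 cells with and without restored BRCA2 were exposed in 96-well plates to library drugs at 5 μM for 3 days (screen 1) or 6 days (screen 2). Cell viability was scored by resazurin assay, then median-plate normalised, averaging triplicate wells.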

With `Cc1cc(/C=C/c2ccc3cc(N(C)C)ccc3[n+]2C)c(C)n1-c1ccccc1` [Pyrvinium pamoate], the normalised cell viability was determined as 0.132 ± 0.0063 (treatment time: 3 days) and 0.172 ± 0.012 (treatment time: 6 days).
With `O=C1C=CC(=O)c2c1ccc1c2ccc2ccccc21` [Chrysene-1,4-quinone], the normalised cell viability is 1.02 ± 0.061 (treatment time: 3 days) and 1.06 ± 0.12 (treatment time: 6 days).
For `Clc1ccc(CSC(Cn2ccnc2)c2ccc(Cl)cc2Cl)cc1` (centres undefined) [Sulconazole nitrate] the same measures were 0.983 ± 0.067 and 0.829 ± 0.043.
`CCN(CC)CCc1nc(-c2ccccc2)no1` [Oxalamine citrate salt]: the normalised cell viability runs as follows: (treatment time: 3 days) 0.986 ± 0.061; (treatment time: 6 days) 0.933 ± 0.14.
For the molecule `CC[C@]12CCCN3CCc4c(n(c5ccccc45)C(=O)C1)[C@@H]32` [Eburnamonine (-)], the normalised cell viability runs as follows: (treatment time: 3 days) 0.362 ± 0.016; (treatment time: 6 days) 0.643 ± 0.11.
For `Nc1ccc(O)c(C(=O)O)c1` [Mesalamine] the same measures were 1.09 ± 0.028 and 1.14 ± 0.27.
For `O=C(O)c1cc(/N=N/c2ccc(S(=O)(=O)Nc3ccccn3)cc2)ccc1O` [Sulfasalazine] the same measures were 1.03 ± 0.056 and 0.993 ± 0.046.
For the molecule `CC[C@H](C)[C@H](N)C1=N[C@H](C(=O)N[C@@H](CC(C)C)C(=O)N[C@H](CCC(=O)O)C(=O)N[C@H](C(=O)N[C@H]2CCCCNC(=O)[C@H](CC(N)=O)NC(=O)[C@@H](CC(=O)O)NC(=O)[C@H](Cc3cnc[nH]3)NC(=O)[C@@H](Cc3ccccc3)NC(=O)[C@H]([C@@H](C)CC)NC(=O)[C@@H](CCCN)NC2=O)[C@@H](C)CC)CS1` [Bacitracin], the normalised cell viability runs as follows: (treatment time: 3 days) 1.05 ± 0.02; (treatment time: 6 days) 0.983 ± 0.061.
For `C=CC[N@@+]12CC[C@@]34c5ccccc5N5/C=C6/[C@H]7C[C@H]8[C@@]9(CC[N@@+]8(CC=C)C/C7=C/CO)c7ccccc7N(/C=C(/[C@@H](C[C@@H]31)/C(=C\CO)C2)[C@H]54)[C@@H]69` [Alcuronium chloride], the normalised cell viability turned out to be 0.939 ± 0.13 (treatment time: 3 days) and 1.03 ± 0.079 (treatment time: 6 days).
Regarding `COc1cccc2c1C(=O)c1c(O)c3c(c(O)c1C2=O)C[C@@](O)(C(=O)CO)C[C@@H]3O[C@H]1C[C@H](N)[C@H](O)[C@H](C)O1` [Doxorubicin hydrochloride], the normalised cell viability came to 0.127 ± 0.0054 (treatment time: 3 days) and 0.113 ± 0.0072 (treatment time: 6 days).
Take `CC(=O)N(O)CCCCCNC(=O)CCC(=O)N(O)CCCCCNC(=O)CCC(=O)N(O)CCCCCN` [Deferoxamine mesylate]: the normalised cell viability turned out to be 0.305 ± 0.021 (treatment time: 3 days) and 0.198 ± 0.011 (treatment time: 6 days).
`CC[C@H](C)C(=O)O[C@H]1CCC=C2C=C[C@H](C)[C@H](CC[C@@H]3C[C@@H](O)CC(=O)O3)[C@H]21` [Mevastatin] gave a normalised cell viability (treatment time: 3 days) of 0.23 ± 0.011 and a normalised cell viability (treatment time: 6 days) of 0.229 ± 0.0063.
For `O=C(O)[C@H]1/C(=C/CO)O[C@@H]2CC(=O)N21` [Potassium clavulanate], the normalised cell viability reads like this: (treatment time: 3 days) 1 ± 0.03; (treatment time: 6 days) 0.984 ± 0.039.
Take `CC(=O)O[C@]1(C(C)=O)CC[C@H]2[C@@H]3C=C(Cl)C4=CC(=O)CC[C@]4(C)[C@H]3CC[C@@]21C` [Chlormadinone acetate]: the normalised cell viability reads like this: (treatment time: 3 days) 0.998 ± 0.06; (treatment time: 6 days) 0.983 ± 0.043.
For `Cc1ncc(C[n+]2csc(CCO)c2C)c(N)n1` [Thiamine hydrochloride] the same measures were 1.05 ± 0.029 and 1.05 ± 0.016.
For `CCCc1cc(=O)[nH]c(=S)[nH]1` [Propylthiouracil] the same measures were 1.02 ± 0.022 and 1.025 ± 0.009.
For `COc1ccc2c(c1)C(=O)N(CCc1ccc(S(=O)(=O)NC(=O)NC3CCCCC3)cc1)C(=O)C2(C)C` [Gliquidone] the same measures were 1.05 ± 0.077 and 1.08 ± 0.049.
With `CC(C)(C)NCC(O)COc1cccc2c1CC(O)C(O)C2` (centres undefined) [Nadolol], the normalised cell viability (treatment time: 3 days) was determined as 1.02 ± 0.073 and the normalised cell viability (treatment time: 6 days) turned out to be 1.04 ± 0.035.
For `CC(C)c1c(C(=O)Nc2ccccc2)c(-c2ccccc2)c(-c2ccc(F)cc2)n1CC[C@@H](O)C[C@@H](O)CC(=O)O` [Atorvastatin] the same measures were 0.633 ± 0.051 and 0.734 ± 0.032.
For `COC(=O)Nc1nc2cc(C(=O)c3ccc(F)cc3)ccc2[nH]1` [Flubendazol] the same measures were 0.148 ± 0.019 and 0.16 ± 0.0047.
For `CCCOc1ccc2[nH]c(NC(=O)OC)nc2c1` [Oxibendazol] the same measures were 0.185 ± 0.0067 and 0.183 ± 0.0049.
Take `C=C(CC)C(=O)c1ccc(OCC(=O)O)c(Cl)c1Cl` [Ethacrynic acid]: the normalised cell viability was 1.08 ± 0.038 (treatment time: 3 days) and 1.01 ± 0.048 (treatment time: 6 days).
For `CC(=O)NC[C@H]1CN(c2ccc(N3CCOCC3)c(F)c2)C(=O)O1` [Linezolid] the same measures were 1.04 ± 0.039 and 0.972 ± 0.047.
For `CC(C)NCC(O)c1ccc(O)c(O)c1` (single isomer, unassigned; (-)) [(-)-Isoproterenol hydrochloride] the same measures were 1 ± 0.035 and 0.952 ± 0.015.
In turn, `Cn1c(=O)c2c(ncn2CCO)n(C)c1=O` [Etofylline] returned a normalised cell viability (treatment time: 3 days) of 1.03 ± 0.052 and a normalised cell viability (treatment time: 6 days) of 0.996 ± 0.039.
Turning to `CC(CN(C)C)C(C)(O)Cc1ccc(Cl)cc1` (centres undefined) [Clobutinol hydrochloride], the normalised cell viability is, setting by setting: (treatment time: 3 days) 1.05 ± 0.13; (treatment time: 6 days) 1.11 ± 0.064.
As for `CCOc1ccc2c(c1)C(C)=CC(C)(C)N2` [Ethoxyquin], the normalised cell viability turned out to be 0.883 ± 0.014 (treatment time: 3 days) and 1.2 ± 0.26 (treatment time: 6 days).
Take `Cc1cc(-n2c(=O)[nH]c(=O)n(C)c2=O)ccc1Oc1ccc(SC(F)(F)F)cc1` [Toltrazuril]: the normalised cell viability came to 1.07 ± 0.044 (treatment time: 3 days) and 1 ± 0.073 (treatment time: 6 days).
For `CC(C)n1c(/C=C/C(O)CC(O)CC(=O)O)c(-c2ccc(F)cc2)c2ccccc21` (centres undefined) [Fluvastatin sodium salt] the same measures were 0.121 ± 0.0047 and 0.156 ± 0.004.
Turning to `Cc1nccn1CC1CCc2c(c3ccccc3n2C)C1=O` (centres undefined) [Ondansetron Hydrochloride], the normalised cell viability amounted to 1.07 ± 0.04 (treatment time: 3 days) and 1.1 ± 0.082 (treatment time: 6 days).
For `CC(C)(C(=O)O)c1ccc(C(O)CCCN2CCC(C(O)(c3ccccc3)c3ccccc3)CC2)cc1` (centres undefined) [Fexofenadine HCl] the same measures were 1.09 ± 0.02 and 1.04 ± 0.046.
For `N=C(NCCCCCCNC(=N)NC(=N)Nc1ccc(Cl)cc1)NC(=N)Nc1ccc(Cl)cc1` [Chlorhexidine] the same measures were 0.129 ± 0.0057 and 0.101 ± 0.0054.
